Pf growth 48h: inhibits P. falciparum growth in the first generation, 48 h | P. falciparum luciferase growth in erythrocytes, 48 h | Potency, µM (doses to about 28.7 µM), for inactives: at the highest dose activity change, negative = inhibition, most hits filed as inhibitors | 310,000 compounds, 5.9% hits | AID 504832; note: potency is the fitted concentration of half-maximal effect; % is set by controls: 0 for no effect and ±100 for the full control effect
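In quantitative HTS format, infected erythrocytes bearing luciferase-reporter parasites were treated for a single generation at 37 C. Luminescence after adding detection reagent served as the growth measure.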
HCMV antiviral: human cytomegalovirus inhibition; AID 1259415; activity change, negative = inhibition, % at 57.5 µM; HFF cells, HCMV-luciferase reporter, 72 h; hits give low values; 410,000 compounds, 4.5% hits; in the data active = activity change below about -60%; inconclusive = no clear call, values can overlap the other calls; inactive = above about -39%; note: % is set by controls: 0 for no effect and ±100 for the full control effect
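HFF cells seeded 16 h at 37C, treated with compounds, infected with luciferase-reporter HCMV at MOI 1 PFU/cell; luciferase read at 72 h post infection, normalized to buffer-only and Salinomycin controls.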
Shiga toxin inh: inhibitors of Shiga toxin in Vero cells. Vero cells, Shiga toxin protein synthesis inhibition reporter. inhibition, % at 38.7 µM. 290,000 compounds, 9.2% hits. AID 2315; in the data active = inhibition mostly above about 28%, no sharp cut-off; inactive = mostly below about 43%; note: 0% is about no effect
Cycloheximide cs: counter-screen hit for Shiga toxin inhibitors, cycloheximide; max response, %; cell reporter, cycloheximide protein synthesis inhibition counterscreen; 300,000 compounds, 12% hits; AID 2314; in the data active = max response mostly above about 13%, no sharp cut-off; inactive = mostly below about 14%; note: read at 38.3 µM for the half of the compounds with a filed dose; 0% is about no effect
Pf growth 96h: inhibits malaria parasite growth, 96 h | P. falciparum luciferase reporter growth, 96 h | Potency, µM (top dose mostly 28.7 µM), inactives show at the highest dose activity change, negative = inhibition, usual class: inhibitors | 320,000 compounds, 6.9% hits; note: potency is the fitted concentration of half-maximal effect; % is set by controls: 0 for no effect and ±100 for the full control effect
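Delayed-death screen, second-generation endpoint: infected erythrocytes, 2% hematocrit, 0.05% parasitemia final; 96 hours at 37 C, 5% CO2; luciferase detection reagent; luminescence decrease equals reduced growth.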
An asterisk follows results filed as active; i = inactive; ? = inconclusive; . = no result given. Shown are actives, neighbours in structure and some others; about 20% of the full set was active somewhere. Unless noted, calls come from the whole dose curve; as a rule, active = well fitted inhibition curve with a large enough effect; inconclusive = small, poorly fitted or top-dose-only effect, or another doubt; inactive = no such curve, though single readings can be large or run the other way.

SMILES	Pf growth 48h	HCMV antiviral	Shiga toxin inh	Cycloheximide cs	Pf growth 96h
COc1ccc(N(CC(=O)Nc2cc(C)on2)S(=O)(=O)c2cc(C)ccc2C)cc1	-18%	-91*	-10	-3	-28%
O=C(C[C@H]1C/C=C\CC[C@H](Cc2ccc(F)cc2)C(=O)O[C@H](c2ccccc2)CNC1=O)N[C@H](CO)Cc1ccccc1	.	-35	.	.	.
CCN(c1ccccc1)S(=O)(=O)c1ccc(NC(=O)c2cc(=O)c3cc(C)cc(C)c3o2)cc1	.	2	.	.	.
O=C(NCC(c1cccs1)N1CCOCC1)c1ccccc1NS(=O)(=O)c1cccc([N+](=O)[O-])c1 (centres undefined)	?	?	-5	-3	?
COC(=O)[C@@]1(Cc2ccc(F)cc2)[C@H]2c3cc(C(=O)N(C)C)n(Cc4nc5ccccc5[nH]4)c3C[C@H]2CN1C(=O)c1ccccc1	1.5µM*	-31	6	10	3.7µM*
CCc1cc(C(=O)Cc2ccc(F)cc2)c(O)cc1O	?	-77*	-8	-5	69%
CCC1CCc2nc3sc(C(=O)Nc4ccc(F)cc4F)c(N)c3cc2C1 (centres undefined)	.	1	.	.	.
Cc1ccc(N(CC(=O)NCc2ccncc2)S(C)(=O)=O)cc1	-20%	11	-7	-6	?
O=C(CS(=O)(=O)Cc1ccccc1)Nc1nc2ccccc2s1	19%	-10	3	-1	-24%
CCC1=C(OC(=O)N(CC)CC)N2C(=O)OC(=NCc3ccccc3)[C@]2(C)[C@H]2C1=CC[C@H]1C(=O)N(CC(=O)OC)C(=O)[C@H]12	8.3µM*	-62*	-2	-2	9.3µM*
CCOC(=O)CSc1nc2cccnc2n1C	7%	-29	9	14	?
Cc1cc(/C=N/NC(=O)c2ccccn2)c(C)n1-c1cccc([N+](=O)[O-])c1	-6%	-26	90*	50*	4.7µM*
CC(C)(C)NC(=O)Cn1cc(C#N)c2cc(Br)ccc21	5.9µM*	-30	-15	-2	.
CCc1ccc(NC(=O)C2CCCN(S(=O)(=O)c3cccs3)C2)cc1 (centres undefined)	?	8	30	21*	?
CCN(CC(=O)Nc1ccccc1C(F)(F)F)C(=O)Cc1ccc2c(c1)CCC2	?	0	.	.	19%
CSc1nncc(/C(C)=N\Nc2cccc(C)c2)n1	15%	?	20	6	3%
O=C(CN1C(=O)c2ccccc2S1(=O)=O)c1ccccc1	89%	-65*	-35	-9	.
COCCNc1nc(C)cc(-c2cc(-c3ccc(Cl)cc3)on2)n1	46%	-7	-2	-1	26%
Cc1ccc2nc(NC(=O)c3ccc(Cl)s3)sc2c1	.	36	51*	25*	-102%
COc1ccc(CC(=O)NCC(=O)Nc2ccccc2Br)cc1	26%	-36	1	-1	43%
COC(=O)[C@@]1(Cc2ccc(F)cc2)[C@H]2c3cc(C(=O)N(C)C)n(CCSCCO)c3C[C@H]2CN1C(=O)c1ccccc1	6.6µM*	0	-12	-4	13µM*
CC(C)(C)NC(=O)c1cnn(-c2ccccc2)c1C1CCN(C(=O)OC(C)(C)C)CC1	.	0	.	.	.
CC(=O)c1cnc(Nc2nc(C)c3cc(C)c(C)cc3n2)nc1C	2%	-16	24	-1	13µM*
CC(C)[Si]1(C(C)C)OCC2OC(n3cnc4c(N)ncnc43)C(N)C2O[Si](C(C)C)(C(C)C)O1 (centres undefined)	.	-27	.	.	.
COc1ccc(-c2oc3ncnc(NCCN4CCOCC4)c3c2-c2ccc(OC)cc2)cc1	.	.	-23	-1	?
SMILES	Pf growth 48h	HCMV antiviral	Shiga toxin inh	Cycloheximide cs	Pf growth 96h
CCc1cc(C(=O)COc2ccccc2F)c(O)cc1O	?	3	16	28*	?
CCN(CC)CCSc1nnc2c3cc(C)ccc3n(Cc3ccccc3)c2n1	?	-85*	-8	1	?
CCCCCNC(=O)c1cn(CC)c2cc(N3CCN(C)CC3)c(F)cc2c1=O	?	6	25	-4	15µM*
CC(=O)Nc1ccc(O)cc1[N+](=O)[O-]	23%	-20	-7	-4	9%
COc1ccc(C(C[N+](=O)[O-])c2c(C)[nH]n(-c3ccccc3)c2=O)cc1 (centres undefined)	3%	-103*	20	-1	1%
COc1cccc(CN2CCNC(=O)C2CC(=O)NCC2CCOCC2)c1 (centres undefined)	-1%	?	18	6	?
c1csc(-c2nn3c(C4COc5ccccc5O4)nnc3s2)c1 (centres undefined)	?	.	45*	36*	.
CCOC(=O)c1cc(C#N)c(Oc2cccc(C(F)(F)F)c2)nc1-c1ccccc1	13µM*	-39	25	0	?
COc1ccc(N2C(=O)CCC(C(=O)NCCCN3CCC(C)CC3)C2c2ccc(OC)c(OC)c2)cc1 (centres undefined)	5%	6	24	-4	159%
CCOc1ccc2c(C)nc(NC3=NC(C)(C)C=C(C)N3)nc2c1	10µM*	97	-8	4	12µM*
Cc1cn(C2CCC(CO)O2)c(=O)[nH]c1=O (centres undefined)	-4%	-36	-8	-1	?
CCOc1ccc(N(Cc2cc3cc(OC)ccc3[nH]c2=O)S(C)(=O)=O)cc1	-2%	10	-11	5	1%
Cc1ccc(CNC(=O)Nc2ccc(Cl)cc2)cc1	55%	37	20	17*	3%
O=C(NCc1nnc(SCc2ccccc2)n1-c1ccccc1)C12CC3CC(CC(C3)C1)C2	?	31	-3	-4	?
O=C(c1ccc(Cl)c(Cl)c1)N1CCC(=O)N(C(COCc2ccccc2)Cc2ccccc2)CC1 (centres undefined)	?	9	1	-3	12µM*
O=C(CN(Cc1ccccc1)C(=O)CCC(=O)Nc1nccs1)NCC1CCCO1 (centres undefined)	-21%	-13	-5	-3	13%
Cc1cc(O)c(C(C)C)cc1N=Nc1ccccc1C(=O)O	-29%	-21	14	3	?
COc1ccc(CN(C)C(=O)COc2cccc(-n3cnnn3)c2)cc1OC	.	132	.	.	.
COC(=O)c1[nH]c2c(c1C)C(=O)CC(c1cc(OC)c(OC)c(OC)c1)C2 (centres undefined)	?	-74*	14	-3	-17%
Nc1nc(CSc2nc3ccccc3s2)nc(N2CCOCC2)n1	-2%	5	36	15*	13%
COc1ccc(C(O)c2ncc(-c3ccccc3)[nH]2)cc1F (centres undefined)	.	-101*	.	.	.
CCC(C(=O)Nc1ccsc1C(=O)OC)c1ccccc1 (centres undefined)	-4%	-67*	7	-3	-29%
Cc1nn(C)c(Oc2ccccc2)c1CCNS(=O)(=O)c1ccccc1	?	29	-10	3	-20%
CC1=C(c2ccc(F)cc2)S(=O)(=O)NC1=NCc1ccccc1Cl	.	0	.	.	.
COc1ccc(S(=O)(=O)NCc2ccc(C(=O)N3CCc4ccccc4C3)cc2)cc1	?	1	-3	-4	6.6µM*
COc1ccc(S(=O)(=O)N2CCC(Oc3ccc(-n4cnnn4)cc3)CC2)cc1OC	.	-64*	.	.	.
O=C1/C(=C\c2ccco2)NC(=S)N1c1ccccc1	53%	-1	35	18*	?
CCCCOC(=O)c1ccc(NC(=S)N2CCN(c3ncc4c(=O)c(C(=O)O)cn(CC)c4n3)CC2)cc1	2.6µM*	19	-3	-2	1.3µM*
CCn1c(O)c(/C=N/NC(=O)c2ccncc2)c(=O)[nH]c1=S	14%	-30	-3	7	0%
CCOCCOC(=O)c1[nH]c2c(c1C)C(=O)CC(c1cc(OC)c(OC)c(OC)c1)C2 (centres undefined)	.	-62*	3	-5	?

Screening results from PubChem.
